Test results as given in PubChem BioAssay (EPA / NIEHS).
Inconclusive results are not listed. Calls of active or inactive are those of the source. Rule for the calls, unless noted: active = hit-call score of the fitted dose curve at least 0.9, where 1 is the maximum; inactive = score below 0.9.

Assays:
[1] = CCTE_Shafer_MEA_dev_firing_rate_mean: CCTE's Neural Network Formation Assay for Mean Firing Rate, Shafer Lab (AID 2284031)
How it was run: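 Extracellular spike frequency, AUC over DIV 5–12 recordings, in rat cortical neuron MEA cultures dosed from plating; loss direction vs DMSO.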

[2] = CCTE_Shafer_MEA_dev_per_burst_spike_percent: CCTE's Neural Network Formation Assay for Percent of Spikes in a Burst, Shafer Lab (AID 2284032)
How it was run: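 Value is trapezoidal AUC over recordings on days 5, 7, 9 and 12 of the well-mean fraction of spikes falling in single-electrode bursts; rat cortical cultures exposed continuously from plating, treatment renewed DIV 5 and 9, fitted downward against DMSO.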

[3] = CCTE_Shafer_MEA_dev_active_electrodes_number: CCTE's Neural Network Formation Assay for Number of Active Electrodes, Shafer Lab (AID 2284040; active = hit-call score of the fitted dose curve at least 0.9, where 1 is the maximum;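 note: potency for loss of active electrodes versus DMSO so lower counts are hits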)
How it was run: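 Developing rat cortical networks on MEAs, exposed DIV 0–12. Value is the AUC of active-electrode counts (≥5 spikes/min) from days 5, 7, 9, 12, relative to DMSO.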

[4] = CCTE_Shafer_MEA_dev_burst_rate: CCTE's Neural Network Formation Assay for Burst Rate, Shafer Lab (AID 2284042)
How it was run: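 Cells plated, treated day 0; recorded DIV 5, 7, 9, 12; fed and re-treated DIV 5, 9. Endpoint: bursts per recording time, active-electrode well mean, trapezoidal AUC, fitted in decreasing direction against DMSO baseline.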

[5] = CCTE_Shafer_MEA_dev_per_burst_interspike_interval: CCTE's Neural Network Formation Assay for Burst Interspike Interval, Shafer Lab (AID 2284044)
How it was run: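 Primary rat cortical neurons on 48-well MEA plates, exposed from day 0 through day 12, treatment renewed at DIV 5 and 9. Within-burst interspike interval recorded days 5, 7, 9, 12, well-averaged, summarised as AUC; negative fit versus DMSO.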

[6] = CCTE_Shafer_MEA_dev_burst_duration_mean: CCTE's Neural Network Formation Assay for Mean Burst Duration, Shafer Lab (AID 2284045)
How it was run: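 Network-formation assay in primary rat cortical neurons; treatment spans twelve days of development. Mean burst duration per well is integrated by trapezoidal AUC and fitted in the loss-of-signal direction against DMSO baseline.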

[7] = CCTE_Shafer_MEA_dev_interburst_interval_mean: CCTE's Neural Network Formation Assay for Mean Interburst Interval, Shafer Lab (AID 2284046);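 note: well-mean interburst interval of bursting electrodes as AUC over four recording days; curve fitted for decrease in interburst interval relative to DMSO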
How it was run: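 Developing rat cortical networks on 48-well MEAs receive compound from the day of plating. Burst intervals from each active electrode are averaged per well, and AUC over the recording days is fitted in the negative direction against DMSO.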

[8] = CCTE_Shafer_MEA_dev_inter_network_spike_interval_mean: CCTE's Neural Network Formation Assay for Mean Inter-network Spike Interval, Shafer Lab (AID 2284047)
How it was run: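 Rat cortical cultures, 1.5 x 10^5 cells/well on 48-well MEA plates; continuous exposure days 0–12, medium and compound refreshed DIV 5, 9. Mean time between consecutive network-spike peaks; AUC across DIV 5/7/9/12; DMSO baseline, negative fitting direction.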

[9] = CCTE_Shafer_MEA_dev_network_spike_number: CCTE's Neural Network Formation Assay for Number of Network Spikes, Shafer Lab (AID 2284048);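 note: synchronized bursts across electrodes counted on days 5 7 9 12 and integrated as AUC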
How it was run: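 Extracellular recordings from 16-electrode wells track network formation in rat cortical cultures under continuous treatment from plating. The endpoint is network spike number, expressed as AUC across DIV 5–12 relative to DMSO vehicle.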

[10] = CCTE_Shafer_MEA_dev_spike_duration_mean: CCTE's Neural Network Formation Assay for Mean Spike Duration, Shafer Lab (AID 2284051);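 note: mean network spike duration pooled as area under curve over DIV 5 to 12 recordings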
How it was run: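 Readout is the average length of network spikes, clustered firing across electrodes, summed over DIV 5, 7, 9 and 12 as area under the curve. Neurons from rat cortex developed networks on MEA plates under continuous 12-day exposure.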

[11] = CCTE_Shafer_MEA_dev_network_spike_duration_std: CCTE's Neural Network Formation Assay for Standard Deviation of Network Spike Duration, Shafer Lab (AID 2284052);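 note: area under curve of spike duration SD across recording days 5 to 12; hits are decreases in network spike duration SD versus DMSO vehicle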
How it was run: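 Read-out is the trapezoidal area-under-the-curve across recordings made on days 5, 7, 9 and 12, fitted in the negative direction against DMSO baseline. Neurons were primary rat cortical cells treated from day 0, with treatment renewed at each feed.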

[12] = CCTE_Shafer_MEA_dev_per_network_spike_spike_number_mean: CCTE's Neural Network Formation Assay for Mean Number of Spikes in a Network Spike, Shafer Lab (AID 2284053)
How it was run: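 Continuous twelve-day exposure of developing rat cortical networks grown over 16 microelectrodes per well; spontaneous firing is captured at four time points, and the per-network-spike spike number is integrated over development by trapezoidal AUC.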

[13] = CCTE_Shafer_MEA_dev_per_network_spike_spike_percent: CCTE's Neural Network Formation Assay for Percent of Spikes in a Network Spike, Shafer Lab (AID 2284054)
How it was run: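 Developing networks of rat cortical neurons are dosed at day 0 and recorded extracellularly four times up to day 12. The endpoint is the area under the curve of percent spikes in network spikes, fitted in the negative direction relative to DMSO.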

[14] = CCTE_Shafer_MEA_dev_LDH: CCTE's Lactate Dehydrogenase Assay for Cytotoxicity in the Neural Network Formation Assay, Shafer Lab (AID 2284068; active = hit-call score of the fitted dose curve at least 0.9, where 1 is the maximum;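 note: exposure for twelve days from plating with re-dosing on DIV 5 and 9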)
How it was run: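 Cytotoxicity companion to network-formation recordings: rat cortical neurons received compound over 12 days of development, re-dosed at DIV 5 and 9 feeds. Viability was inferred from LDH enzyme activity relative to DMSO.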

[15] = UKN5_HCS_SBAD2_neurite_outgrowth: University of Konstanz (UKN) Leist Lab Neurite Outgrowth Assay in human iPSC-derived immature Dorsal Root Ganglia Neurons (UKN5) (AID 2284070); settings: actives raise or lower the signal
How it was run: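 Neurite outgrowth is quantified as calcein-AM-labelled neurite area in human iPSC-derived peripheral neurons treated for 24 h, starting 1 h after plating in medium with CHIR99021 (1.5 uM), SU5402 (5 uM) and DAPT (5 uM).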

[16] = CCTE_Shafer_MEA_dev_AB: CCTE's Alamar Blue Assay for Cytotoxicity in the Neural Network Formation Assay, Shafer Lab (AID 2284083; active = hit-call score of the fitted dose curve at least 0.9, where 1 is the maximum;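 note: resazurin reduction fluorescence as viability of cultured neurons; twelve days of exposure from plating with re-dosing on DIV 5 and 9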)
How it was run: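 Fluorescent resazurin reduction serves as the viability read-out, with DMSO as negative control and baseline. Cells were primary rat cortical neurons grown on MEA plates and dosed from day 0 to day 12, treatment renewed on DIV 5 and 9.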

[17] = CCTE_Shafer_MEA_dev_mutual_information_norm: CCTE's Neural Network Formation Assay for Mutual Information Normalization, Shafer Lab (AID 2284091)
How it was run: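 Exposure of primary rat cortical neurons began at plating and ran to DIV 12, with full media and treatment renewal after DIV 5 and 9 recordings. Mutual information AUC (DIV 5–12) was analysed for loss versus DMSO.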

[18] = CCTE_Shafer_MEA_dev_correlation_coefficient_mean: CCTE's Neural Network Formation Assay for Mean Correlation Coefficient, Shafer Lab (AID 2284093);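 note: well mean pairwise spike train correlation integrated as AUC over recording days 5 to 12; potency fitted for loss of correlation relative to DMSO vehicle wells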
How it was run: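 Read-out: well-mean correlation coefficient of spike trains between electrode pairs, collapsed over four recording days as trapezoidal area-under-the-curve. Developing rat cortical neuron networks grown on MEAs received test chemical continuously from plating.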

[19] = UKN2_HCS_IMR90_neural_migration: University of Konstanz (UKN) Leist Lab Neural Crest Cell Migration Assay in human induced IMR90 Pluripotent Stem Cells (UKN2) (AID 2284204); settings: actives raise or lower the signal
How it was run: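 Using a 96-well stopper format with PLO/laminin/fibronectin coating, neural crest cells from iPSC migrate in cytokine-supplemented N2-S medium; after 24 h, chemicals are applied for a further 24 h, then cells are imaged after dye staining.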

[20] = IUF_NPC1b_proliferation_BrdU_72hr: Leibniz Research Institute for Environmental Medicine (IUF) 72-hour Neural Progenitor Cell Bromodeoxyuridine (BrdU) Proliferation Assay (NPC1b) (AID 2284207)
How it was run: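 Neural progenitor spheres of human fetal origin are treated for three days; BrdU added for the last 16 h is quantified by luminescence ELISA, with DMSO as baseline and EGF/FGF omission as positive control.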

[21] = IUF_NPC1a_proliferation_area_72hr: Leibniz Research Institute for Environmental Medicine (IUF) 72-hour Neural Progenitor Cell Proliferation Area Assay (NPC1a) (AID 2284208)
How it was run: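 Single 0.25–0.35 mm human fetal neural progenitor spheres in proliferation medium with EGF and FGF, exposed 72 h from plating without renewal at 37C, pH 7.2-7.6. Sphere area growth measured by automated phase-contrast imaging, relative to DMSO.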

[22] = UKN4_HCS_LUHMES_cell_viability: Viability Assessment in the University of Konstanz (UKN) Leist Lab Neurite Outgrowth Assay in human LUHMES cells (UKN4) (AID 2284232)
How it was run: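 Measured in replated, 2-day-differentiated LUHMES cells treated 24 h; stained 30 min with H-33342 and calcein-AM before high-content imaging.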

[23] = UKN2_HCS_IMR90_cell_viability: Viability Assessment in the University of Konstanz (UKN) Leist Lab Neural Crest Cell Migration Assay in human induced IMR90 Pluripotent Stem Cells (UKN2) (AID 2284233);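 note: viability of neural crest cells differentiated from IMR90 iPSC measured by calcein-AM fluorescence imaging; cells exposed to compound for 24 h after a 24 h migration phase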
How it was run: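 cMINC format, iPSC-derived neural crest (IMR90); 24 h migration (EGF/FGF, N2-S), then 24 h toxicant. Calcein-AM/H-33342 stain 30 min; fluorescence intensity by HCS; DMSO-normalised, bidirectional fitting.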

[24] = IUF_NPC2c_oligodendrocyte_migration_120hr: Leibniz Research Institute for Environmental Medicine (IUF) 120-hour Neural Progenitor Cell Migration Assay for Oligodendrocyte Migration (NPC2c) (AID 2284297);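 note: O4-positive oligodendrocyte migration distance divided by radial glia migration distance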
How it was run: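 Human fetal neural progenitor spheres (0.3 mm) are plated on poly-D-lysine/laminin in N2 differentiation medium and exposed for 120 h, with half-medium renewal at day 3. Oligodendrocyte (O4+) migration distance comes from ICC imaging, normalised to radial glia migration.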

[25] = IUF_NPC2a_radial_glia_migration_120hr: Leibniz Research Institute for Environmental Medicine (IUF) 120-hour Neural Progenitor Cell Migration Assay for Radial Glia Migration (NPC2a) (AID 2284298)
How it was run: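 Human fetal-cortex neural progenitor spheres (0.3 mm) plated on poly-D-lysine/laminin in N2 differentiation medium, exposed 120 h at 37C with half-medium renewal at day 3. Radial glia migration distance (um) measured from Hoechst-stained nuclei images; DMSO baseline.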

[26] = IUF_NPC2a_radial_glia_migration_72hr: Leibniz Research Institute for Environmental Medicine (IUF) 72-hour Neural Progenitor Cell Migration Assay for Radial Glia Migration (NPC2a) (AID 2284299)
How it was run: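 Spheres of human primary neural progenitors migrate on poly-D-lysine/laminin under compound exposure at 37C, 5% CO2. The 72 h radial glia migration distance comes from brightfield images, measured manually.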

[27] = IUF_NPC2b_neuronal_migration_120hr: Leibniz Research Institute for Environmental Medicine (IUF) 120-hour Neural Progenitor Cell Migration Assay for Neuron Migration (NPC2b) (AID 2284300)
How it was run: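 0.3 mm hNPC spheres on poly-D-lysine/laminin in N2 differentiation medium exposed 120 h, half-medium refresh day 3; 7 concentrations, DMSO max 0.1%. Neuron (TUBB3) distance from sphere core by ICC imaging, normalised to radial glia migration.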

[28] = IUF_NPC3_neuronal_differentiation_120hr: Leibniz Research Institute for Environmental Medicine (IUF) 120-hour Neuronal Differentiation Assay (NPC3) (AID 2284301)
How it was run: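 Neuronal differentiation of primary human neural progenitors measured by high-content imaging: percent TUBB3+ of Hoechst+ nuclei within migrated area at 120 h, seven-point serial dilution plus solvent control, gain or loss relative to DMSO.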

[29] = IUF_NPC4_neurite_length_120hr: Leibniz Research Institute for Environmental Medicine (IUF) 120-hour Neuronal Morphology Assay for Neurite Length (NPC4) (AID 2284302)
How it was run: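 Neurons from differentiating human fetal neural progenitor spheres are scored for average neurite length after five days of compound exposure. Fitting uses DMSO as negative control.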

[30] = IUF_NPC5_oligodendrocyte_differentiation_120hr: Leibniz Research Institute for Environmental Medicine (IUF) 120-hour Oligodendrocyte Differentiation Assay (NPC5) (AID 2284304; active = hit-call score of the fitted dose curve at least 0.9, where 1 is the maximum;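 note: primary human fetal neural progenitor spheres plated to migrate and differentiate; share of O4-positive cells among Hoechst nuclei found by CNN image analysis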)
How it was run: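 Human fetal neural progenitor spheres (0.3 mm) plated on poly-D-lysine/laminin in N2 differentiation medium and exposed for 120 h at 7 concentrations, with half-medium renewal at day 3. O4-positive cells identified by CNN, expressed as percent of Hoechst nuclei.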

[31] = IUF_NPC4_neurite_area_120hr: Leibniz Research Institute for Environmental Medicine (IUF) 120-hour Neuronal Morphology Assay for Neurite Area (NPC4) (AID 2284305; active = hit-call score of the fitted dose curve at least 0.9, where 1 is the maximum)
How it was run: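 Endpoint at 120 h: automated imaging of TUBB3/Hoechst-stained differentiating human neural progenitor spheres, neurite area per neuron from skeletonization. DMSO solvent control, not above 0.1%, set the baseline; medium was half-replaced on day 3.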

[32] = IUF_NPC2-5_cytotoxicity_72hr: Cytotoxicity Assessment at 72 hours in the Leibniz Research Institute for Environmental Medicine (IUF) Neural Progenitor Cell Migration and Differentiation Assay for Cytotoxicity (NPC2-5) (AID 2284306; active = hit-call score of the fitted dose curve at least 0.9, where 1 is the maximum;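 note: LDH release into supernatant measured by resorufin fluorescence marking membrane damage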)
How it was run: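 Primary human neural progenitor spheres migrate and differentiate on laminin. Compound is present from the start of differentiation, with DMSO kept at or below 0.1%. At 72 h, supernatant LDH is quantified fluorometrically, with values fitted in the positive direction.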

[33] = IUF_NPC2-5_cytotoxicity_120hr: Cytotoxicity Assessment at 120 hours in the Leibniz Research Institute for Environmental Medicine (IUF) Neural Progenitor Cell Migration and Differentiation Assay (NPC2-5) (AID 2284307; active = hit-call score of the fitted dose curve at least 0.9, where 1 is the maximum)
How it was run: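 Human fetal (GW 16-19) neural progenitor spheres (0.3 mm) plated on poly-D-lysine/laminin in N2 differentiation medium, exposed 120 h with half-medium renewal at day 3; 7 concentrations plus solvent control, DMSO ≤0.1%. LDH release in supernatant read by resorufin fluorescence.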

[34] = IUF_NPC2-5_cell_number_120hr: Cell Number Assessment at 120 hours in the Leibniz Research Institute for Environmental Medicine (IUF) Neural Progenitor Cell Migration and Differentiation Assay (NPC2-5) (AID 2284308);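 note: count of Hoechst-stained nuclei in migration zone around plated human neural progenitor spheres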
How it was run: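 Human fetal neural progenitor spheres (0.3 mm) plated on poly-D-lysine/laminin in N2 differentiation medium, exposed five days across 7 concentrations with half-medium refresh at day 3. Hoechst-positive nuclei counted in migration area at 120 h, relative to DMSO.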

[35] = IUF_NPC2-5_viability_120hr: Viability Assessment at 120 hours in the Leibniz Research Institute for Environmental Medicine (IUF) Neural Progenitor Cell Migration and Differentiation Assay (NPC2-5) (AID 2284312)
How it was run: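 Human fetal (GW 16-19) neural progenitor spheres of 0.3 mm were plated on poly-D-lysine/laminin in N2 differentiation medium and exposed from day 0 for 120 h, with half-medium refresh at day 3. Viability was read as alamar blue resazurin-to-resorufin fluorescence against DMSO.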

Measured: AC50

C[n+]1ccc(-c2ccccc2)cc1
active: [3] 4.33 µM | [14] 4.7 µM | [18] 8.7 µM | [20] 4.54 µM | [21] 18.7 µM
inactive: all other assays above
